Assay results from ChEMBL document CHEMBL3988442, “University of Dundee, Small-Polar-MMV Screening Library” (2021).

Each compound was assayed on Trypanosoma cruzi (assay: Trypanosoma cruzi phosphomannomutase and mannose-1-phosphate guanylyltransferase assay). Details: 10 µM.
Format: functional
Parameters: scale not given: direction of the effect not stated beside the values
With `c1cnn(CC2CCCCN2Cc2cn3ccsc3n2)c1` (stereo not given) the Percent Effect was 9.67%.
Work on `CN(Cc1nnc(-c2ccco2)o1)C1CCCN(c2cccnn2)C1` (stereo not given) yielded a Percent Effect of -2.91%.
`O=C(NCCn1nc2ccccn2c1=O)c1cccc2[nH]ncc12` showed a Percent Effect of 6.29%.
Compound `Cc1nc(CN2CCCC(CCc3c(F)cccc3F)C2)c[nH]1` (stereo not given) has a Percent Effect of 9.6%.
`CC(C)CN1C[C@@H]2CN(C(=O)[C@H]3CCCO3)C[C@@H]2C1=O` gave a Percent Effect of -7.13%.
`CC(NC(=O)NCCCn1cncn1)c1ccccc1Cl` (stereo not given) was tested, and the Percent Effect was -7.63%.
`Cc1[nH]ccc1C(=O)N1CCCC(c2nccn2Cc2cscn2)C1` (stereo not given) showed a Percent Effect of 9.99%.
In the case of `CCn1cc2c(n1)C(COC)CN(Cc1ccccn1)C2` (stereo not given), the Percent Effect is reported as -2.43%.
`O=C1CCCc2nccc(-c3ccccc3)c21` gave a Percent Effect of 2.56%.
Compound `c1ccc(OCc2nnc3n2CCN(CC2CCOCC2)C3)nc1` has a Percent Effect of -1.07%.
Work on `CN(C)CC1CN(Cc2ccsc2)Cc2nccn2C1` (stereo not given) yielded a Percent Effect of -1.85%.
For `CCOc1c(Cl)cccc1NCc1cc(C)on1`, the Percent Effect was -1.6%.
`O=C(NCc1cc[nH]n1)NCC(c1ccc(F)cc1)N1CCOCC1` (stereo not given) showed a Percent Effect of 4.79%.
`CCc1nccn1C1CCCN(C(=O)c2csc(NC(C)=O)n2)C1` (stereo not given) showed a Percent Effect of -2.98%.
`Cc1ccc(C(=O)N2CCC3(CC2)CCN(CCN(C)C)C3=O)cn1` was tested, and the Percent Effect was -1.31%.
`Cc1ccc(C(=O)N2CCN(Cc3ccsc3)CC2)n1C` gave a Percent Effect of -1.61%.
For `CS(=O)(=O)NCc1cc2n(n1)CCCN(Cc1cccc(C#N)c1)C2`, the Percent Effect was 7.47%.
With `O=C(NCC1CC1)C1CCC2(CCN(C(=O)c3ccccn3)CC2)O1` (stereo not given) the Percent Effect was -2.44%.
`O=C(NCc1cc[nH]n1)N(CCCO)C1CCc2ccccc21` (stereo not given) was tested, and the Percent Effect was 0%.
`CCC(NC(=O)CC(F)(F)F)c1ccccc1OCC(=O)N1CCCC1` (stereo not given) showed a Percent Effect of -0.845%.
